From PubChem
Giardia FBPA inh-1: qHTS Assay for Inhibitors of Fructose-1,6-bisphosphate Aldolase from Giardia Lamblia | 0.71% of 290,000 active | Potency, µM (top dose mostly 59.6 µM), usual class: inhibitors | purified Giardia FBPA | A8B2U2 | AID 2451, 2010; note: nearly all actives have a fitted effect of over 55% in size
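Giardia FBPA (40 nM reagent) was preincubated 10 min at RT with compound (up to 57.5 uM final), then substrate plus GAPDH/TPI/NAD/arsenate coupling system with diaphorase/resazurin was added; resorufin fluorescence (525/598 nm) was read after 20 min.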
Vaccinia Venus: qHTS for Stage-Specific Inhibitors of Vaccinia Orthopoxvirus: Venus Reporter Primary qHTS; Vaccinia virus Venus reporter expression, fluorescence; Potency, µM (series often up to 36.5 µM), usual class: inhibitors; 0.46% of 330,000 active; AID 720580, 2013; calls by dose curve; tested in A549 cells; note: nearly all actives have a fitted effect of over 30% in size
FMDV inh: High Throughput Screening for Foot and Mouth Disease Virus Antivirals. FMDV antiviral cell-based qHTS. 1.2% of 410,000 active. AID 1159524, 2015. Potency, µM (titrated, usually from 57.9 µM), usual class: inhibitors; calls by dose curve; tested in HEK293T cells; note: read-out not given here; nearly all actives have a fitted effect of over 45% in size
HCV inh: qHTS Assay for Inhibitors of Hepatitis C Virus (HCV). 3.4% of 340,000 active. AID 651820, 2012. Potency, µM (highest dose often 41.8 µM), usual class: inhibitors. Huh7.5.1 HCVcc-Cre infection, luciferase reporter, 44 h
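Reporter virus HCVcc-Cre (~0.5 moi) infects cells exposed to compound; seeding density 1,000 cells/well with 4 h settling beforehand. Luminescence, 15 sec read, taken 44 h post-infection following a 15 min RT substrate incubation.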
VACV mCherry inh: qHTS for Stage-Specific Inhibitors of Vaccinia Orthopoxvirus: mCherry Reporter Primary qHTS; Potency, µM (series often up to 36.5 µM), usual class: inhibitors; Vaccinia virus mCherry reporter infection, fluorescence; AID 720579, 2013; 0.63% of 310,000 active; calls by dose curve; tested in A549 cells; note: nearly all actives have a fitted effect of over 35% in size
HCMV antiviral: qHTS Assay for inhibitors of the human cytomegalovirus (HCMV) | activity change, negative = inhibition, % at 57.5 µM | HFF cells, HCMV-luciferase reporter, 72 h; hits give low values | 4.5% of 410,000 active | AID 1259415, 2018; in the data active = activity change below about -60%; inconclusive = no clear call, values can overlap the other calls; inactive = above about -39%
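After 16 h attachment at 37C, HFF cells received test compound and HCMV-luciferase (1 PFU/cell); reporter luminescence read 72 h later, data normalized against buffer-only and known inhibitor Salinomycin.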
Giardia growth: qHTS Assay for Inhibitors of Fructose-1,6-bisphosphate Aldolase from Giardia Lamblia: Giardia lamblia growth inhibition; Potency, µM (series often up to 57.5 µM), most hits filed as inhibitors; Giardia lamblia trophozoite growth inhibition; shares compounds with Giardia FBPA inh-1; 5% of 1,500 active;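 note: trophozoites exposed to compound for 48 h at 37 °C; nearly all actives have a fitted effect of over 70% in size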
Mammalian tox: qHTS Assay for Inhibitors of Fructose-1,6-bisphosphate Aldolase from Giardia Lamblia: Mammalian cellular toxicity; mammalian cell viability counter-screen, qHTS; 4% of 1,500 active; shares compounds with Giardia FBPA inh-1; Potency, µM (titrated, usually from 57.5 µM), usual class: inhibitors;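 note: Chinese hamster ovary cells used as mammalian cytotoxicity surrogate; viability measured as cellular ATP by luminescence; compound exposure lasted 48 h before reading; nearly all actives have a fitted effect of over 60% in size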
Giardia FBPA inh-2: qHTS Assay for Inhibitors of Fructose-1,6-bisphosphate Aldolase from Giardia Lamblia: Primary screen confirmation; shares compounds with Giardia FBPA inh-1; Potency, µM (series often up to 57.5 µM), hits mostly inhibitors; 5% of 1,500 active; purified Giardia aldolase enzyme activity, qHTS; note: nearly all actives have a fitted effect of over 45% in size
Rabbit aldolase: qHTS Assay for Inhibitors of Fructose-1,6-bisphosphate Aldolase from Giardia Lamblia: Rabbit FBPA Selectivity; shares compounds with Giardia FBPA inh-1; Rabbit muscle FBPA enzyme inhibition, selectivity counter-screen; Potency, µM (titrated, usually from 57.5 µM), actives largely listed as inhibitors; 4% of 1,500 active; note: nearly all actives have a fitted effect of over 60% in size
Target sequence (P00883 whole entry, looked up): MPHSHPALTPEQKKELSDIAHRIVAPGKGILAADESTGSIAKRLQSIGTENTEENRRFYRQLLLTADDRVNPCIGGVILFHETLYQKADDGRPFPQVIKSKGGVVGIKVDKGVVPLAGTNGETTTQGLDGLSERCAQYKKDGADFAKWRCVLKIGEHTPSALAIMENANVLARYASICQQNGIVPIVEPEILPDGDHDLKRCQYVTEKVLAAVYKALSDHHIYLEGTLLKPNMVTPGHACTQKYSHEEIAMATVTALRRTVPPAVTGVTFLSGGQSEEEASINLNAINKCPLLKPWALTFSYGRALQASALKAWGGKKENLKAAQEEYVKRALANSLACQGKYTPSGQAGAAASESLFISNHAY
GAPDH coupling: qHTS Assay for Inhibitors of Fructose-1,6-bisphosphate Aldolase from Giardia Lamblia: Coupling assay counterscreen confirmation; shares compounds with Giardia FBPA inh-1; GAPDH coupling enzyme counterscreen, biochemical, qHTS; Potency, µM (doses to about 57.5 µM), actives largely listed as inhibitors; 6% of 1,500 active; note: nearly all actives have a fitted effect of over 55% in size
Large screens that a line does not name were inactive (follow-up assays come after a bar, where shown); [ ] = remark or other dose. Compounds with a hit are over-represented: about 7.5% of the library has one in this group of screens. Unless noted, calls come from the whole dose curve; as a rule, active = well fitted curve in the direction sought with a large enough effect; inconclusive = small, poorly fitted or top-dose-only effect, or another doubt; inactive = no such curve, though single readings can be large; an effect the other way counts as inactive or inconclusive.

CCC1(C)Cc2c(C#N)c(N)sc(=S)c2CO1 (centres undefined)	Giardia FBPA inh-1 2.2µM, HCV inh inconclusive | Giardia growth inactive[10.4 µM] | Mammalian tox inactive | Giardia FBPA inh-2 inactive | Rabbit aldolase inactive | GAPDH coupling inactive
CC12CN(C(=S)Nc3ccccc3)CC(C)(CN(C(=S)Nc3ccccc3)C1)C2=O	none
CSc1ccc(-c2sc(Nc3cccc4ccccc34)n[n+]2-c2ccccc2)cc1	Giardia FBPA inh-1 25.1µM, HCV inh 8.91µM, VACV mCherry inh inconclusive | Giardia growth inactive | Mammalian tox inactive | Giardia FBPA inh-2 inactive | Rabbit aldolase inactive | GAPDH coupling inactive
CC(=O)Nc1ccc(-c2sc(Nc3cccc4ccccc34)n[n+]2-c2ccccc2)cc1	Giardia FBPA inh-1 15.8µM | Giardia growth inactive | Mammalian tox inactive | Giardia FBPA inh-2 inactive | Rabbit aldolase inactive | GAPDH coupling inactive
Cc1cccc(C)c1NC(=O)CSc1nnc(-c2ccco2)c(-c2ccco2)n1	Giardia FBPA inh-1 7.9µM, HCV inh inconclusive (no result: HCMV antiviral) | Giardia growth inactive[10.4 µM] | Mammalian tox inactive | Giardia FBPA inh-2 inconclusive | Rabbit aldolase inactive | GAPDH coupling inconclusive
CC1(c2ccccc2)NC(=O)N(CC(=O)Nc2ccccc2C(=O)NC2CC2)C1=O (centres undefined)	none (no result: Giardia FBPA inh-1)
CN(C)c1cccc(Nc2cc3c(cn2)cc(-c2cnn(C)c2)n3C)c1	none (no result: Giardia FBPA inh-1, Vaccinia Venus, FMDV inh, HCV inh, VACV mCherry inh)
O=C1CC(NS(=O)(=O)c2ccc([N+](=O)[O-])cc2)CN1c1ccc(Cl)cc1 (centres undefined)	Vaccinia Venus inconclusive (no result: Giardia FBPA inh-1)
CN1CCN(Cc2coc3c(Cl)cc(Cl)cc3c2=O)CC1	Giardia FBPA inh-1 12.6µM, HCV inh inconclusive (no result: Vaccinia Venus, VACV mCherry inh) | Giardia growth inactive | Mammalian tox inactive | Giardia FBPA inh-2 inactive | Rabbit aldolase inactive | GAPDH coupling inactive
CCOc1ccccc1NC(=O)C(CC)Sc1nc2ccncc2[nH]1 (centres undefined)	Giardia FBPA inh-1 14.1µM | Giardia growth inactive[10.4 µM] | Mammalian tox inactive | Giardia FBPA inh-2 inactive | Rabbit aldolase inactive | GAPDH coupling inactive
CCc1nc(C)cc2c1sc1ccccc12	HCV inh inconclusive
CC(C)C(=O)N1CCN(c2ccc(NC(=O)c3ccc(Br)o3)cc2)CC1	none
O=C(c1cc(-c2ccccc2)nn1-c1ccccc1)N1CCN(S(=O)(=O)c2cccc(F)c2)CC1	FMDV inh inconclusive (no result: Giardia FBPA inh-1)
CCOCCCn1c(=O)c2ccccc2n2c(=S)[nH]nc12	Giardia FBPA inh-1 13µM, HCMV antiviral inconclusive (no result: Vaccinia Venus, VACV mCherry inh) | Giardia growth inactive | Mammalian tox inactive | Giardia FBPA inh-2 inactive | Rabbit aldolase inactive | GAPDH coupling inactive
O=C(Cc1cccc2ccccc12)NC(NC(=S)Nc1ccccc1Cl)C(Cl)(Cl)Cl (centres undefined)	HCV inh inconclusive
O=c1[nH]cc(I)cc1I	Giardia FBPA inh-1 10µM | Giardia growth inactive | Mammalian tox inactive | Giardia FBPA inh-2 inactive | Rabbit aldolase inactive | GAPDH coupling inactive
Cc1cccc(C(=O)OCCN2CCOCC2)c1	Giardia FBPA inh-1 14µM | Giardia growth inconclusive | Mammalian tox inactive | Giardia FBPA inh-2 inactive | Rabbit aldolase inactive | GAPDH coupling inactive
Cc1c(C(=O)C(=O)NCC2CCCO2)c2ccccc2n1C (centres undefined)	HCMV antiviral inconclusive
COc1cc(=O)n2c(c1C(=O)N(C)Cc1nccs1)CCN(Cc1ccc(F)c(F)c1)CC2	none (no result: Giardia FBPA inh-1, HCV inh, HCMV antiviral)
